Measurements as given in PubChem BioAssay (NCATS).
Several values for one entry are separate records, joined by “and”; a condition that tells them apart may be missing. Identical values can stand only once. Inconclusive results are not listed. Where a call stands in place of a potency, no number is given. Activity calls are given as the source filed them. Unless noted, the call rests on the fitted dose curve; in most records, active means well fitted curve in the direction sought with a large enough effect; inconclusive means small, poorly fitted or top-dose-only effect, or another doubt; inactive means no such curve, though single readings can be large; an effect the other way counts as inactive or inconclusive.

Tests used:
[1] = Primary qHTS for inhibitors of nuclear receptor binding SET domain protein 2 (NSD2) in an isogenic RCH-ACV NSD2 p.E1099K mutant (9B) (AID 1645876); further: nearly all actives have a fitted effect of over 70% in size; further: potency means the concentration at half of the fitted maximal effect
[2] = Primary qHTS for inhibitors of nuclear receptor binding SET domain protein 2 (NSD2) in an RCH-ACV wild type WT cells (2C) (AID 1645877); further: nearly all actives have a fitted effect of over 70% in size; further: potency means the concentration at half of the fitted maximal effect
[3] = Primary qHTS for small molecule stabilizers of the endoplasmic reticulum resident proteome: Secreted ER Calcium Modulated Protein (SERCaMP) assay (AID 1508630)
Procedure, shortened: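 The SH-SY5Y reporter protocol was run at 3 concentrations up to 38.3 uM (primary) or 11 concentrations (follow-up): 16 h compound, 100 nM thapsigargin for 4 h, then extracellular luciferase luminescence.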

[4] = NCATS anti-infectives library activity on HEK293 viability as a counter-qHTS vs the C. elegans viability qHTS (AID 1745854)
Procedure, shortened: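 CellTiter-Glo luminescence, read on a CCD imager, scored viability of HEK293 cells after 24 hr compound exposure at 37C. Library tested in several concentrations, 1:5 steps, up to 41.7 uM; digitonin served as control.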

[5] = biological target: Cytochrome P450 2D6 (Homo sapiens) (UniProt P10635); assay: Cytochrome P450 family 2 subfamily D member 6 (CYP2D6) small molecule antagonists: luciferase biochemical (cell-free) qHTS assay (AID 1645840; active means well fitted curve in the direction sought with a large enough effect in the repeat runs; an effect the other way counts as inactive or inconclusive; further: nearly all actives have a fitted effect of over 55% in size; further: potency means the concentration at half of the fitted maximal effect)
Procedure, shortened: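 P450-Glo CYP2D6 system: proluciferin substrate converted by enzyme to luciferin, read by luminescence proportional to activity. Enzyme-substrate mix with compound 10 min at room temperature, then NADPH regeneration 1 h before detection reagent.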

[6] = biological target: Cytochrome P450 2C9 (Homo sapiens) (UniProt P11712); assay: Cytochrome P450 family 2 subfamily C member 9 (CYP2C9) small molecule antagonists: luciferase biochemical (cell-free) qHTS assay (AID 1645842; active means well fitted curve in the direction sought with a large enough effect in the repeat runs; an effect the other way counts as inactive or inconclusive; further: nearly all actives have a fitted effect of over 55% in size; further: potency means the concentration at half of the fitted maximal effect)
Procedure, shortened: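 P450-Glo CYP2C9 system: proluciferin substrate with enzyme in mix containing 0.4% BSA, 10 min at room temperature, then NADPH regeneration solution added and incubated 1 h at 37C. Detection reagent stopped reaction; luminescence read after 20 min as RLU.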

[7] = biological target: Catechol O-methyltransferase (Homo sapiens) (UniProt P21964); assay: Confirmatory Screen for Target Class Profiling of Small Molecule Inhibitors of Methyltransferases (AID 1745852); conditions: MTase-Glo luminescence, SAH detection, recombinant enzyme; measured here: COMT max response; stronger effect = lower value
[8] = biological target: Guanidinoacetate N-methyltransferase (Homo sapiens) (UniProt Q14353); assay: as above; conditions: MTase-Glo luminescence, SAH detection, recombinant enzyme; activity change, negative = inhibition: at 57.3 µM (top of the series)
[9] = biological target: Nicotinamide N-methyltransferase (Homo sapiens) (UniProt P40261); assay: as above; conditions: MTase-Glo luminescence, SAH detection, recombinant enzyme; measured here: NNMT max response; stronger effect = lower value
[10] = biological target: Phenylethanolamine N-methyltransferase (Homo sapiens) (UniProt P11086); assay: as above; conditions: MTase-Glo luminescence, SAH detection, recombinant enzyme; measured here: PNMT max response; stronger effect = lower value
[11] = biological target: Rap guanine nucleotide exchange factor 3 (Homo sapiens) (UniProt O95398); assay: Confirmatory qHTS for antagonist of cAMP-regulated guanine nucleotide exchange factor 3 (EPAC1) (AID 1645880); further: nearly all actives have a fitted effect of over 55% in size
Procedure, shortened: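 Released BODIPY-GDP fluoresces less than Rap1-bound BODIPY-GDP; the signal is followed at 480/540 nm at 5-min intervals over 30 min, after 5 min at room temperature. Reactions contain 100 nM EPAC1, 250 nM RAP1B-BODIPY-GDP and 50 uM GDP; results are normalized to ATA and DMSO.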

[12] = biological target: Rap guanine nucleotide exchange factor 4 (Homo sapiens) (UniProt Q8WZA2); assay: Confirmatory qHTS for antagonist of cAMP-regulated guanine nucleotide exchange factor 4 (EPAC2) (AID 1645885); further: nearly all actives have a fitted effect of over 25% in size; further: potency means the concentration at half of the fitted maximal effect
[13] = biological target: Rap guanine nucleotide exchange factor 3 (Homo sapiens) (UniProt O95398); assay: Confirmatory qHTS for agonist of cAMP-regulated guanine nucleotide exchange factor 3 (EPAC1) (AID 1645881);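 further: EPAC1 catalysed release of BODIPY-GDP from Rap1B seen as fluorescence loss; nearly all actives have a fitted effect of over 75% in size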
[14] = biological target: Rap guanine nucleotide exchange factor 4 (Homo sapiens) (UniProt Q8WZA2); assay: Confirmatory qHTS for agonist of cAMP-regulated guanine nucleotide exchange factor 4 (EPAC2) (AID 1645884);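 further: nucleotide exchange releases bodipy-GDP from Rap1 and this lowers its fluorescence; nearly all actives have a fitted effect of over 65% in size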
[15] = A High-Content qHTS Against Drug Library for the Identification of Small Molecules that Inhibit DYT1 Early Onset Primary Dystonia-Associated Cell Pathology (AID 1645839; calls by dose curve)
Procedure, shortened: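 Cells were seeded and left for 24 h, then dosed with compound alongside tetracycline induction of mutant EGFP-TorsinA. They were incubated for 48 h, fixed in 4% paraformaldehyde, permeabilized and imaged for mislocalization (%pathology) and cell count.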

Chain of Phenylethanolamine N-methyltransferase (Homo sapiens) (P11086 whole entry, looked up): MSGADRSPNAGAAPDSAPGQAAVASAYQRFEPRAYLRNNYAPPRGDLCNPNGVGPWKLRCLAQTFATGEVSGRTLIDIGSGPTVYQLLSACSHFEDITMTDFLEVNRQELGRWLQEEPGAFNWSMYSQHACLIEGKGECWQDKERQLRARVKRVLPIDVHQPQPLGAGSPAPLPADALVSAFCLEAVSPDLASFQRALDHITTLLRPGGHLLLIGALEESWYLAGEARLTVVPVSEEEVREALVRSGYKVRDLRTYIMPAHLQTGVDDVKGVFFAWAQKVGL
Chain of Nicotinamide N-methyltransferase (Homo sapiens) (P40261 whole entry, looked up): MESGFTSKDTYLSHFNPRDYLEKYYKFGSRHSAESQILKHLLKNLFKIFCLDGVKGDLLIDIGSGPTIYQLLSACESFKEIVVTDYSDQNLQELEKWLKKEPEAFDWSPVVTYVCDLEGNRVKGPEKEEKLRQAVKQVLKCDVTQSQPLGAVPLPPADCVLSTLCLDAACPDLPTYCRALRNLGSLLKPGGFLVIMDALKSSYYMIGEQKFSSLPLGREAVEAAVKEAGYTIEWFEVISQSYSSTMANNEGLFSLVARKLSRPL
Chain of Catechol O-methyltransferase (Homo sapiens) (P21964 whole entry, looked up): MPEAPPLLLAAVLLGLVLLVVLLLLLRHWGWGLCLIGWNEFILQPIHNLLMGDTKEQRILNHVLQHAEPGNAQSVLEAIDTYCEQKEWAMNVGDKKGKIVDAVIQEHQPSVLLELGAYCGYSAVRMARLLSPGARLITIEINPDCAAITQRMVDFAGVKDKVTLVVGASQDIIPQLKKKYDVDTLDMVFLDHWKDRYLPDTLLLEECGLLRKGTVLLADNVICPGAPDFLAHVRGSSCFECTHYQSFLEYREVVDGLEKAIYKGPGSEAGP
Chain of Cytochrome P450 2D6 (Homo sapiens) (P10635 whole entry, looked up): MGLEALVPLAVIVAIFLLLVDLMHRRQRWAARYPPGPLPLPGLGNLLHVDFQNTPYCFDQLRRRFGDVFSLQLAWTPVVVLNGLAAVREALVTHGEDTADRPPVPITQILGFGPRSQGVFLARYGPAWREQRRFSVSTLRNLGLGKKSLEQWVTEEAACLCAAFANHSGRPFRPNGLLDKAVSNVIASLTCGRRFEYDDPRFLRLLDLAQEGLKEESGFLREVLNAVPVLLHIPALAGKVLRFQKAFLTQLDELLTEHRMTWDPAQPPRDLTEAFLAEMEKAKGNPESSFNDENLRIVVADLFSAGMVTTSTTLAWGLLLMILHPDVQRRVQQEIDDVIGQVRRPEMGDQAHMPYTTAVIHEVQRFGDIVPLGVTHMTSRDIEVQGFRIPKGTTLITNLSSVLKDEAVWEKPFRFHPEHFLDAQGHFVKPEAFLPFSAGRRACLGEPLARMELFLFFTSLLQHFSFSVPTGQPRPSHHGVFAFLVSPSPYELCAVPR
Chain of Rap guanine nucleotide exchange factor 4 (Homo sapiens) (Q8WZA2 whole entry, looked up): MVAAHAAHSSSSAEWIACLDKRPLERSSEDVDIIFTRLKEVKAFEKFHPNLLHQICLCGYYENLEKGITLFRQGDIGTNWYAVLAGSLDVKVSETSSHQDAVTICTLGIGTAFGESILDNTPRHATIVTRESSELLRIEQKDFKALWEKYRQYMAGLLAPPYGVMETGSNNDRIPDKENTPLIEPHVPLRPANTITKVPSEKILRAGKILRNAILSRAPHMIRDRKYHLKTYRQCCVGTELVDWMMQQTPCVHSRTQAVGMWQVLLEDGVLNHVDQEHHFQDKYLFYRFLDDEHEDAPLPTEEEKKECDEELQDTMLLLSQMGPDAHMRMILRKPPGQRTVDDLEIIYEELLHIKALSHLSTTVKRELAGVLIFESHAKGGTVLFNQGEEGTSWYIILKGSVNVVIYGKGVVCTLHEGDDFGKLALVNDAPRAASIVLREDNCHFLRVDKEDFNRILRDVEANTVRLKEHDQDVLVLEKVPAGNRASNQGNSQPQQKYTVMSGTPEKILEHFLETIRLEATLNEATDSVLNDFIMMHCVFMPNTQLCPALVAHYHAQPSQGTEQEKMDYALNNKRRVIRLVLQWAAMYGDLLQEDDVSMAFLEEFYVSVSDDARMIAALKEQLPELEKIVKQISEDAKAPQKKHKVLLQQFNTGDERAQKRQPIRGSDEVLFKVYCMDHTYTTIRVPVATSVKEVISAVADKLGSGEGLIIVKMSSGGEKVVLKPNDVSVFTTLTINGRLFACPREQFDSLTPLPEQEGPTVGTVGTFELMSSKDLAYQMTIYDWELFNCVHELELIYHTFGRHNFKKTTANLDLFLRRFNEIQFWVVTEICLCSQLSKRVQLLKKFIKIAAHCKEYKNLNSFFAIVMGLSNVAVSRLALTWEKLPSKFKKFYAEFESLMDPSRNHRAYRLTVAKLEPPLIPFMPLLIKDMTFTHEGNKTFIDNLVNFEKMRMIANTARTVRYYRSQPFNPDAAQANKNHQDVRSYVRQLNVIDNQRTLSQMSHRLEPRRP
Chain of Rap guanine nucleotide exchange factor 3 (Homo sapiens) (O95398 whole entry, looked up): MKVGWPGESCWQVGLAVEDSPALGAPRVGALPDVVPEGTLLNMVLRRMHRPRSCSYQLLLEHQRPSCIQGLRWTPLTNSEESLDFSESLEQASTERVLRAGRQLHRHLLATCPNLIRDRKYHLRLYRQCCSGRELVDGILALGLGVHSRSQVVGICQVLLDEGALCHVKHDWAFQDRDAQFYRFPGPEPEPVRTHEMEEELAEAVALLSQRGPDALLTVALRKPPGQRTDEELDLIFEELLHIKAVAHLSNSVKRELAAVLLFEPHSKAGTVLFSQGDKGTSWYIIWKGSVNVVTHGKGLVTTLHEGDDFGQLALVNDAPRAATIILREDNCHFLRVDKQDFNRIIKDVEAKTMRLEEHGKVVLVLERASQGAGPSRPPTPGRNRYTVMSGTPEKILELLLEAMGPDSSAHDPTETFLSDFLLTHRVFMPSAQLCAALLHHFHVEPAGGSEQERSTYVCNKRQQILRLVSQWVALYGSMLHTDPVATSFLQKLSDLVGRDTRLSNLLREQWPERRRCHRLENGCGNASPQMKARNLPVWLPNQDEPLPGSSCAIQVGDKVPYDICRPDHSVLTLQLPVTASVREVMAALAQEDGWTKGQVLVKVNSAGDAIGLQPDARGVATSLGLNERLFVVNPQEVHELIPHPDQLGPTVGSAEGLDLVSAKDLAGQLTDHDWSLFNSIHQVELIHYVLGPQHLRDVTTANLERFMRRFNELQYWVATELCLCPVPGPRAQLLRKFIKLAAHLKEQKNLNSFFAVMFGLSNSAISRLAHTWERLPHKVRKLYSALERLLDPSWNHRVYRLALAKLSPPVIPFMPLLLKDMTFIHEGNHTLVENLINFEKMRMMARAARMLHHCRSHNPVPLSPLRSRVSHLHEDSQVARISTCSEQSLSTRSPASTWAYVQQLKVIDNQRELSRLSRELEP
Chain of Cytochrome P450 2C9 (Homo sapiens) (P11712 whole entry, looked up): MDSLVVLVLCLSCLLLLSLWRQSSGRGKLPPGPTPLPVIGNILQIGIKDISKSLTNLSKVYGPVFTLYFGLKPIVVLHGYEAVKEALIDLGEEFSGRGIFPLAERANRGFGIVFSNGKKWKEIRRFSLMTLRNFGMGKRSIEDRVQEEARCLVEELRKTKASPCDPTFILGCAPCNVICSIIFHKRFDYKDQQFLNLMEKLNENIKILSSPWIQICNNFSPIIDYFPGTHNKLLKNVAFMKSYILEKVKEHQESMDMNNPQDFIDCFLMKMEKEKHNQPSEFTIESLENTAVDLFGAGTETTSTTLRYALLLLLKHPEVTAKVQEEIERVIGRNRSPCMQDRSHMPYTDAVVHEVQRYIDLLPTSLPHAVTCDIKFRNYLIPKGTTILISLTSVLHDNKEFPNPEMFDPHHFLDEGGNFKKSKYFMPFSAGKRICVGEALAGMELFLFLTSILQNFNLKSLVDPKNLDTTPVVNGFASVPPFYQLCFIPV

NC[C@H]1O[C@H](O[C@@H]2[C@@H](O)[C@@H](O[C@H]3O[C@H](CO)[C@@H](O)[C@H](N)[C@@H]3O)[C@H](N)C[C@@H]2N)[C@H](O)[C@@H](O)[C@H]1O
Potency [1]: inactive | Potency [2]: inactive

COc1cc2nccc(Oc3ccc(NC(=O)Nc4ccc(F)cc4F)c(F)c3)c2cc1OC
Potency [3]: inactive | Potency [2]: 2.35 µM (active)

CN1CC(=O)NC1=NC(=O)Nc1cccc(Cl)c1
Potency [1]: inactive

COc1cc(F)c(C(C)C)cc1-c1ccc(C(F)(F)F)cc1CN1C(=O)O[C@H](c2cc(C(F)(F)F)cc(C(F)(F)F)c2)[C@@H]1C
Potency [3]: inactive | Potency [2]: inactive

COc1ccc2ccc(=O)oc2c1CC=C(C)C
Potency [3]: inactive | outcome [4]: inactive

COc1ccc(C=CC(=O)Nc2ccccc2C(=O)O)cc1OC
Potency [5]: inactive | Potency [6]: 16.9 µM (active)

CN1CCc2c(n(Cc3ccc(C(=O)NO)cc3)c3ccccc23)C1
Potency [5]: 6.74 µM (active) | Potency [1]: 18.3 µM (active) and 16.6 µM (active) | Potency [2]: 14.5 µM (active) and 18.6 µM (active) | activity [7]: 0% | activity change, negative = inhibition [8]: 0.311% | activity [9]: -0.568% | activity [10]: 4.88%

Cc1cc2nc3c(=O)[nH]c(=O)nc-3n(CC(O)C(O)C(O)CO)c2cc1C (stereo not drawn)
Potency [1]: inactive | Potency [11]: inactive | Potency [12]: inactive

O=C(CCCN1CCN(c2ccc(F)cc2)CC1)NC1c2ccccc2CSc2ccccc21 (stereo not drawn)
Potency [5]: 4.36 µM (active) | Potency [6]: 8.71 µM (active)

O=C(NCCCCN1CCOCC1)c1cc2ccccc2o1
Potency [1]: inactive | Potency [2]: inactive

CCCCCCCCCCCCCCCC(=O)O[C@H]1[C@@H](O)[C@@H](O)[C@@H]([C@H](NC(=O)[C@@H]2C[C@@H](CCC)CN2C)[C@H](C)Cl)O[C@@H]1SC
Potency [3]: inactive | Potency [2]: inactive

COc1cccc(OC)c1-c1cc(C(=O)NC2(C(=O)O)C3CC4CC(C3)CC2C4)nn1-c1ccnc2cc(Cl)ccc12 (stereo not drawn)
Potency [3]: inactive | Potency [2]: inactive

CCCCC(C)(C)[C@H](O)C=C[C@H]1[C@H](O)CC(=O)[C@H]1CC=CCCCC(=O)O
Potency [1]: inactive | Potency [2]: inactive

CN(C)N=Nc1nc[nH]c1C(N)=O
Potency [1]: 2.95 µM (active)

CCCCc1ccc(NS(=O)(=O)c2ccc(C)c(C(=O)N3CCN(c4cccc(C)c4C)CC3)c2)cc1
Potency [3]: inactive | Potency [2]: inactive

COc1ccc(Cn2ccc3ccc(C(=O)NO)cc32)cc1
Potency [1]: 9.16 µM (active) and 13.2 µM (active) | Potency [2]: 16.3 µM (active) and 8.33 µM (active)

Cc1nc2c([nH]1)CCN(C(=O)c1ccc(NC(=O)c3ccccc3-c3ccccc3)cc1)c1ccccc1-2
Potency [5]: 4.77 µM (active) | Potency [6]: inactive

O=C(O)CCNc1cc(N2CCc3ccccc3CC2)nc(-c2ccccn2)n1
activity change, negative = inhibition [5]: 10.8% [at 11.5 µM] (inactive) | Potency [1]: inactive | Potency [2]: inactive

CN(C)S(=O)(=O)c1ccc2c(c1)C(=Cc1cc3c([nH]1)CCCC3)C(=O)N2
Potency [3]: inactive | Potency [2]: 2.95 µM (active)

CN(C)CCCNC(=O)c1ccc(-c2cc(O)c3ncccc3c2)cc1
Potency [1]: 9.2 µM (active) and 10.5 µM (active) | Potency [2]: 10.3 µM (active) and 9.34 µM (active) | activity [7]: -84% and -99.6% | activity change, negative = inhibition [8]: 2.82% and 3.64% | activity [9]: -0.93% and -8.84% | activity [10]: -2.71% and -2.66%

O=C(Nc1ncc(SCCN2CCCC2)s1)[C@]1(c2ccc(S(=O)(=O)C3CC3)cc2)C[C@@H]1C1CCCCC1
Potency [1]: 20.6 µM (active) | Potency [2]: 14.6 µM (active)

C[C@@H](O[C@H]1OCCN(Cc2n[nH]c(=O)[nH]2)[C@@H]1c1ccc(F)cc1)c1cc(C(F)(F)F)cc(C(F)(F)F)c1
Potency [3]: inactive | Potency [13]: inactive | Potency [14]: inactive | Potency [12]: 22.1 µM (active)

NS(=O)(=O)c1cc(Cl)c(Cl)c(S(N)(=O)=O)c1
Potency [5]: inactive | Potency [6]: inactive | Potency [1]: inactive

OC[C@H]1O[C@@H](OCCc2ccc(O)cc2)[C@H](O)[C@@H](O)[C@H]1O
outcome [15]: inactive | Potency [5]: inactive | Potency [6]: inactive

Cc1nc(C(=O)NCC(=O)O)c(O)c2ccc(Oc3ccccc3)cc12
Potency [5]: inactive | Potency [6]: inactive | Potency [1]: inactive

Cc1cc(NC(=O)Nc2ccc(N(C)C)cc2)c2cc(F)cc(F)c2n1
Potency [1]: inactive

c1ccc(CNc2nc(N3CCOc4ccccc43)nc3c2CCCC3)cc1
Potency [5]: 3.01 µM (active) | Potency [6]: 1.9 µM (active)

COc1ccc(-c2nc3ccc(C4=NNC(=O)CC4C)cc3[nH]2)cc1 (stereo not drawn)
Potency [5]: inactive | Potency [1]: 9.44 µM (active) and 14.8 µM (active) | Potency [2]: 5.96 µM (active) and 11.8 µM (active) | outcome [4]: inactive

CCCC1OC2C[C@@H]3[C@H]4CCC5=CC(=O)C=C[C@]5(C)[C@H]4C(O)C[C@]3(C)[C@]2(C(=O)CO)O1 (stereo partly drawn)
Potency [3]: inactive | Potency [2]: 0.0053 µM (active)
